# Compound activity deposited in PubChem BioAssay by several laboratories.
# PABP polyA inh: blocks human PABP binding to poly(A) RNA; AID 2014; fluorescence polarization; 290,000 tested, 1% active; calls only at 35 µM;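 note: calls also rest on retests at 20 µM and on dose response follow-up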
# MLLE-PAM2 inh: blocks PAM2 peptide binding to the PABP1 MLLE domain; P11940; GST-MLLE / FITC-PAM2 fluorescence polarization; inhibition, % at 20 µM; 360,000 tested, 0.36% active; in the data active = inhibition above about 35%, passing the limit was not always enough;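 note: plate controls were DMSO wells with GST-MLLE for no effect and wells lacking GST-MLLE protein for full effect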
# eIF4H FP inh: inhibitors of RNA binding by human eIF4H | Q15056 | eIF4H fluorescence polarization binding assay | inhibition, % at 35 µM | 290,000 tested, 0.94% active | AID 2012;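 note: calls also rest on retests at 20 µM and on dose response follow-up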
# MEX-5 binding: C. elegans MEX-5 TCR-2 RNA binding activity | Q9XUB2 | MEX-5/FITC-TCR2 RNA binding, fluorescence polarization; stronger effect = lower value | activity score (negative = inhibition of binding), % at 10 µM | 300,000 tested, 0.38% active;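 active = inhibition past about -25% in most replicates, and total fluorescence under double the plate's negative control median, limit read from the data; inconclusive = replicates evenly split on the limit, or fluorescence at least double controls; inactive = too little inhibition in most replicates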;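 note: 0% = DMSO and -100% = 5 µM competing unlabeled TCR2 RNA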
# EBV gp42 block: inhibitors of Epstein-Barr virus glycoprotein 42. Q1HVG2. Fluorescence polarization binding assay, mP read-out. inhibition, % (tested at 21.74 µM). 220,000 tested, 0.42% active. AID 1085; in the data active = inhibition above about 50%
# Target sequence (Q1HVG2 whole entry, looked up): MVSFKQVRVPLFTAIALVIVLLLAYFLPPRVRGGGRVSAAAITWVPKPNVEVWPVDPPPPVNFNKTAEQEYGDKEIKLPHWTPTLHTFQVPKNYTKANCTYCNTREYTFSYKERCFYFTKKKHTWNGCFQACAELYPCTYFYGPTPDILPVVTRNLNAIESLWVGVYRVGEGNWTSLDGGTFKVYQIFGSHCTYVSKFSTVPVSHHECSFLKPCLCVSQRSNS
# * = called active by the depositor; i = inactive; ? = inconclusive; . = no result given; + = active, no number. A selection: hits, their analogues and other compounds. The true share with any hit is near 1.8%. Unless noted, the rule behind the calls is not given here.
SMILES,PABP polyA inh,MLLE-PAM2 inh,eIF4H FP inh,MEX-5 binding,EBV gp42 block
COCCNC(=O)C1(C)CCCN(CCS(=O)(=O)c2ccc(C)cc2)C1 (stereo not drawn),.,6,.,.,.
Cc1cccc(S(=O)(=O)NC(=O)C2(C)CCN2C(=O)CCC2CCCC2)c1 (stereo not drawn),.,-4,.,.,.
CN1CCN(NC(=O)CN2C(=O)S/C(=C\c3c(Cl)cccc3Cl)C2=O)CC1,i,41*,8,1,-13
NC(=O)c1c(NC(=O)C2COc3ccccc3O2)sc2c1CCN(Cc1ccccc1)C2 (stereo not drawn),i,-44,?,-62*,-98
CCn1c(C)nc2cc(S(=O)(=O)C(F)F)ccc21,i,-6,-4,1,-14
CCCCN1CC(N2CCN(CCN(C)C)CC2)CS1(=O)=O (stereo not drawn),.,9,.,.,.
Cc1ccc(-c2nc3c(c(=O)[nH]c(=O)n3Cc3ccccc3)n2Cc2ccccc2)o1,i,-13,0,5,-6
O=C(c1ccc(NC(=O)C(c2ccccc2)c2ccccc2)cc1)c1ccc(C(=O)O)c(C(=O)O)c1,+,13,78*,0,.
O=C1/C(=C/Nc2ccc3c(c2)OCO3)CCc2ccccc21,i,-113,2,-5,-15
Oc1ccc2ccccc2c1C1Nc2cccc3cccc(c23)N1,+,-10,77*,0,-7
CN(C)C(=O)c1ccc(NC(=O)c2cc(-c3ccco3)nc3ccccc23)cc1,+,2,77*,-1,.
O=C(CSc1nnc(-c2ccco2)o1)c1ccccc1,i,15,14,-1,-1
CC(=O)Oc1cccc(N2C(=O)c3cccc4c([N+](=O)[O-])ccc(c34)C2=O)c1,i,8,12,-2,.
O=c1cc(-c2ccccc2Cl)oc2c(NS(=O)(=O)c3cc(Cl)cc(Cl)c3O)ccc(O)c12,i,-3,20,-55*,7
O=C(CSc1nnc2c(n1)[nH]c1ccccc12)Nc1ccc2c(c1)OCO2,i,37*,10,-1,25
O=C(N/N=C/c1ccccn1)c1ccc(NC(=O)c2cccc([N+](=O)[O-])c2)cc1,+,1,75*,4,-11
Cc1ccc2cc(/C=C(\C#N)C(N)=O)c(N3CCCCC3)nc2c1,i,-31,-6,?,-12
O=C1C(Br)=Cc2cccc3cccc1c23,?,83,?,-10,116*
O=c1oc2cc(O)c(Cl)cc2c2ccccc12,i,4,-2,-1,-2
O=C(Nc1ccc(-n2nncc2-c2ccco2)cc1)c1cc2ccccc2oc1=O,i,-3,61*,-1,24
COc1ccc(C(=O)ON=C(C)c2nccs2)cc1,.,-8,.,.,.
O=C1CC(c2ccc(Cl)cc2)c2c(O)cc(O)cc2O1 (stereo not drawn),i,-16,2,2,.
Cc1ccc(C(=O)O)cc1NC(=S)NC(=O)c1ccc(-c2ccc(Cl)cc2)o1,i,51*,-5,1,-1
O=[N+]([O-])c1ccc(N=Nc2ncc[nH]2)cc1,i,18,-2,-32*,.
COc1cccc(/C=c2\sc3nc(-c4cccs4)nn3c2=O)c1OC,i,-11,0,0,-24
SMILES,PABP polyA inh,MLLE-PAM2 inh,eIF4H FP inh,MEX-5 binding,EBV gp42 block
Nc1nc(-c2cccc(F)c2)cs1,i,39*,-14,2,-9
S=C(Nc1ccc(N2CCOCC2)cc1)Nc1ccc2nc(-c3ccco3)c(-c3ccco3)nc2c1,?,92,?,-1,111*
CCCCOc1ccc(N2C(=O)C(C)CNC2=S)cc1 (stereo not drawn),.,52*,.,.,.
O=C(O)CC(c1ccccc1)n1cccc1 (stereo not drawn),i,4,-14,0,-11
O=C(COc1ccc2c(-c3ccccc3)cc(=O)oc2c1)N1C[C@H]2C[C@@H](C1)c1cccc(=O)n1C2,.,5,.,.,.
CCn1c(CSc2nccn2C)nc2cc(C(=O)O)ccc21,+,51*,115*,-19,72*
CCc1ccc(C(O)c2ncc(-c3ccccc3Cl)[nH]2)cc1 (stereo not drawn),.,-5,.,.,.
C[C@H](CO)N1C[C@H](C)[C@@H](CN(C)S(=O)(=O)c2ccccc2)Oc2c(NS(=O)(=O)c3ccccc3)cccc2C1=O,.,-6,.,.,.
O=C(O)c1ccc(NC2=C(Cl)C(=O)c3ccccc3C2=O)cc1,i,47*,-4,-7,8
Nc1cc(N)c(OCC(F)(F)F)cc1OCC(F)(F)F,+,18,106*,-1,7
O=C(O)c1cc(Cl)c2c(c1)[C@@H]1C=CC[C@@H]1[C@H](c1ccc(S(=O)(=O)N3CCOCC3)cc1)N2,+,24,74*,-26*,-11
O=C(NC(Cc1ccccc1)C(=O)N1CCN(c2ccc(F)cc2)CC1)c1ccccc1 (stereo not drawn),.,-1,.,.,.
CC(=O)C(=Cc1cc(C)n(-c2ccccc2)c1C)C(C)=O,+,-1,54*,-1,-14
Cc1cc(C(=O)Nc2sccc2C#N)c2ccccc2n1,+,-59,61,1,.
CN1OC[C@@H]2CN(C(=S)NCCc3ccccc3)[C@H](c3ccc(-n4ccnc4)cc3)C[C@@H]21,.,-104,.,.,.
CC1(C(=O)NCc2cccs2)Cc2c(-c3ccc4c(c3)OCO4)ccnc2O1 (stereo not drawn),.,0,.,.,.
Cn1c(=O)[nH]c(=O)c2c1nc(N1CCCCC1)n2CCCSc1nnnn1-c1ccccc1,+,11,+,-3,4
CC(C)c1cc(NCC2CCCO2)n2c(nc3ccccc32)c1C#N (stereo not drawn),i,6,1,1,-16
O=C1c2cccc3c([N+](=O)[O-])ccc(c23)C(=O)N1CCc1ccccn1,i,11,33,-1,14
COc1cccc(/C=C2\C(=O)C(=O)c3ccccc32)c1,i,38*,-2,-3,-14
Cc1noc(C)c1S(=O)(=O)NC1CCN(Cc2ccccc2)CC1,i,18,24,-34*,2
CCCCC1SC(N)=NC1=O (stereo not drawn),.,-2,.,.,.
CSC1=NSC2=NC(=O)/C(=C\c3coc4ccccc4c3=O)C(=N)N12,i,i,49,.,76*
CN(Cc1ccc(OC(F)F)cc1)C(=O)c1ccc2nccnc2c1,i,2,-3,-3,6
Cc1ccc(N/N=C(\C#N)C(=O)c2ccsc2)cc1,i,3,-3,-1,-14
Cc1ccc(F)cc1-c1cc2nc(NCCCN(C)C)n(C)c(=O)c2s1,.,-1,.,.,.
COc1cccc2sc3ccc(NCCC4CCCN4C)cc3c(=O)c12 (stereo not drawn),+,-17,79*,-3,.
